Source: PubChem BioAssay (National Center for Advancing Translational Sciences (NCATS))
Compounds with a hit are over-represented: about 3.6% of the library has one in this group of screens.
VDR inhibitor: blocks the human vitamin D receptor; 400,000 compounds, 0.93% hits; Potency, µM, inactives show max response, negative = inhibition, hits mostly inhibitors; VDR-SRC2-3 peptide fluorescence polarization, 2 h; note: potency is the fitted concentration of half-maximal effect; % is set by controls: 0 for no effect and ±100 for the full control effect
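Compounds are added to VDR with labelled SRC2-3 coactivator peptide and held 2 h at room temperature. Inhibition of the VDR–peptide interaction is then read as a change in fluorescence polarization.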
Rango release inh: inhibition of RanGTP-driven Rango-importin beta dissociation; O95149+P62826; Biochemical FRET Rango-importin beta, RanGTP-induced dissociation; Potency, µM (highest dose often 46.1 µM), for inactives: at the top dose activity change, negative = inhibition; 340,000 compounds, 0.071% hits; AID 540253; calls by dose curve; note: potency is the fitted concentration of half-maximal effect; % of control where 0% means no effect; nearly all actives have a fitted effect of over 45% in size
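FRET read at 45 min, room temperature: inhibitors block the CFP/YFP signal rise when RanGTP (0.6 uM Ran, 2 mM GTP, 0.2 uM RCC1) frees Rango (0.1 uM) from importin beta (0.25 uM). Pre-read after 5 min compound exposure flags interference.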
PI5P4K alpha inh: inhibitors of human PI5P4K alpha | PI5P4Kalpha enzyme, ADP-Glo luminescence, 60 min; hits give low values | 330,000 compounds, 1.2% hits | max response, %; active = max response of -50% or lower; inconclusive = between -30% and -50%; inactive = -30% or higher; note: value at the top dose of about 77 µM; % is set by controls: 0 for no effect and ±100 for the full control effect
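Quantitative HTS of the MLSMR library against PI5P4Kalpha with substrate. ATP added last at 5 microM final; room temperature, 60 minutes. Remaining ATP depleted, ADP converted and read as luminescence.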
Rango-impB inh: Rango-importin beta binding inhibition; Rango CFP/YFP FRET sensor + importin beta, 45 min; Potency, µM (doses to about 92.2 µM), without a hit: at the highest dose inhibition of complex formation; AID 540263; Q14974; 340,000 compounds, 0.031% hits; calls by dose curve;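 note: potency is the fitted concentration of half-maximal effect; 0% = DMSO wells and 100% = buffer wells lacking importin beta; nearly all actives have a fitted effect of over 15% in size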
Target sequence (Q14974 whole entry, looked up): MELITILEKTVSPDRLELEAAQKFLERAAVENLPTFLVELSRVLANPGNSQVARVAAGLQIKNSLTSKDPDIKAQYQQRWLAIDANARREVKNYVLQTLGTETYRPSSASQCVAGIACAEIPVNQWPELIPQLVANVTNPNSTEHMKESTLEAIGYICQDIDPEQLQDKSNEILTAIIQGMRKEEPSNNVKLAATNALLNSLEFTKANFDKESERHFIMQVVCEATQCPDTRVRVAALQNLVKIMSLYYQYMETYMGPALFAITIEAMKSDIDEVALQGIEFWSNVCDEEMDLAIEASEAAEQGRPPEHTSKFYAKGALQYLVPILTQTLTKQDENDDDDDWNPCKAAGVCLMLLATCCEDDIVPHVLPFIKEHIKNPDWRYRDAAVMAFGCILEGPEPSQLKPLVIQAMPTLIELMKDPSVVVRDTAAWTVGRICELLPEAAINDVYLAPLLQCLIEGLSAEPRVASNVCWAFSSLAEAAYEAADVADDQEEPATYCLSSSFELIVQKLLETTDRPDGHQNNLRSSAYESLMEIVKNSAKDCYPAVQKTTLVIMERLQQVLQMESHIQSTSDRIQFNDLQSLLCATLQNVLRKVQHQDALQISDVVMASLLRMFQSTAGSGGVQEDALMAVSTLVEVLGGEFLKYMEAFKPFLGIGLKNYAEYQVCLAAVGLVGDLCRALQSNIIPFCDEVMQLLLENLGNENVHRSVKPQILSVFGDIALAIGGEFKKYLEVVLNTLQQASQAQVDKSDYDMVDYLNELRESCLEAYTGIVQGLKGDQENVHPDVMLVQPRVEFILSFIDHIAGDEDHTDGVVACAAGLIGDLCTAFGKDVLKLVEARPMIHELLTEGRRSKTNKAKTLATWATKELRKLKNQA
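FRET biosensor (snurportin 1 IBB flanked by EYFP and cerulean), 50 nM, with compound 5 min, then 0.125 microM importin beta in PBS, 1 mM DTT, 0.02% Tween-20, 0.1% BSA. CFP/YFP ratio read after 45 min at room temperature; pre-read flags interference.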
KAT2A inh: blocks human GCN5L2 histone acetyltransferase. GCN5L2 HAT assay, ThioGlo1 CoA-SH fluorescence. Potency, µM (highest dose often 58.9 µM), without a hit: at the highest dose activity change, negative = inhibition, actives largely listed as inhibitors. 390,000 compounds, 0.21% hits. AID 504327; note: potency is the fitted concentration of half-maximal effect; % is set by controls: 0 for no effect and ±100 for the full control effect
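Enzyme at 20nM final was mixed with library compounds for 15 min at room temperature. Peptide H3(1-25) at 75uM, acetyl-CoA at 70uM and ThioGlo1 at 50uM were then added. Plates were read immediately and after 20 min (Ex340nm/Em540nm).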
PLK1 PBD block: inhibitors of human PLK1 polo-box domain binding. P53350. Plk1 PBD binding of FITC phosphopeptide, fluorescence polarization. Potency, µM, without a hit: max response, negative = inhibition, actives largely listed as inhibitors. 360,000 compounds, 2.8% hits; note: potency is the fitted concentration of half-maximal effect; series mostly up to about 57 µM; % is set by controls: 0 for no effect and ±100 for the full control effect; nearly all actives have a fitted effect of over 65% in size
Numbers without * were called inactive; ? = inconclusive; . = not tested or not shown; [ ] = remark or other dose. Unless noted, calls come from the whole dose curve; as a rule, active = well fitted curve in the direction sought with a large enough effect; inconclusive = small, poorly fitted or top-dose-only effect, or another doubt; inactive = no such curve, though single readings can be large; an effect the other way counts as inactive or inconclusive.

SMILES	VDR inhibitor	Rango release inh	PI5P4K alpha inh	Rango-impB inh	KAT2A inh	PLK1 PBD block
CCCC[C@@H]1C=C(C(=O)O)[C@H](c2ccc(C)cc2)N1S(=O)(=O)c1ccc(C)cc1	-15.1%	33.0%	4.6	1.1%	1.8%	-14.5%
Cc1cc(C)nc(NC2=NCCN2C(=O)NC2CCCCC2)n1	-15.4%	28.8%	?	2.9%	3.1%	7.52µM*
CCOc1ccccc1NC(=O)CC1SC(=N)N(c2ccccc2)C1=O (stereo not drawn)	.	.	.	.	-11.0%	.
CCC[C@H](NC(C)=O)C(=O)N[C@H]1CC(=O)ONCCCC[C@@H](C(N)=O)NC(=O)[C@H](Cc2c[nH]c3ccccc23)NC(=O)[C@H](CCCN=C(N)N)NC(=O)[C@@H](Cc2ccc3ccccc3c2)NC(=O)[C@H](Cc2cnc[nH]2)NC1=O	5.9%	.	.	.	-13.9%	.
O=C(CSc1ncc2c(n1)-c1ccccc1N(Cc1ccc(Cl)cc1)S2(=O)=O)c1ccc(Cl)cc1	2.4%	.	.	.	-6.6%	.
Cc1c(NC(=O)c2ccc(-c3ccc(F)cc3)o2)cccc1-c1nc2ncccc2o1	-20.8%	.	.	.	3.6%	.
CCOc1ccc(CCNC(=O)c2ccc3c(c2)N(Cc2ccccc2)C(=O)c2ccccc2S3=O)cc1OCC (stereo not drawn)	-9.6%	.	.	.	-10.5%	.
COc1ccc(S(=O)(=O)Nc2cccc(-c3ccc(N4CCC(C)CC4)nn3)c2)cc1OC	4.1%	.	.	.	-13.6%	.
CC(C)(C)c1ccc(C(=S)N2CCN(c3ccccc3)CC2)cc1	?	1.8%	0.2	-4.7%	-3.2%	23.8µM*
Cc1cc2n(n1)CCC(=O)N2Cc1ccc(C(=O)Nc2ccc(Br)c(C)c2)cc1	17.5%	.	.	.	-8.7%	.
Cc1ccc(NC(=O)Cn2cc(C(=O)C3CCCCC3)c3ccccc32)cc1	13.2%	.	.	.	-8.5%	.
Cc1ccc(-n2c(N)c(-c3nc4ccccc4n3C)sc2=S)cc1	?	-16.1%	.	-1.3%	-18.2%	5.32µM*
COc1cc(NS(=O)(=O)c2cnc(N)nc2)cc(OC)c1	2.0%	.	.	.	9.3%	.
CCc1ccc(C2CC(c3ccccc3)Nc3nc(N)nn32)cc1 (stereo not drawn)	-8.6%	?	0.0	?	0.3%	-10.7%
COc1ccc(CNc2ncnc3ccc(-c4ccoc4)cc23)c(OC)c1	39.8µM*	.	.	.	-19.5%	.
CCC(=O)Nc1ccc(C(=O)COC(=O)c2nc3nccc(C)n3n2)cc1	3.9%	-0.1%	-90.0*	-3.0%	?	?
CC1(C)N([O-])C2=C(c3ccccc3C2=O)[N+](=O)C1(C)C	?	-5.4%	3.9	?	-3.0%[0.501 µM]	10.6µM*
COc1ccc(CN/C(C)=C(/C#N)C(N)=O)cc1OC	?	1.8%	-7.4	-1.9%	0.1%	26.7µM*
CCc1ccc(CNC(=O)c2ccc(-n3c(C)cc4c3CCC(C)C4)cc2)cc1 (stereo not drawn)	8.8%	.	.	.	-8.9%	.
CCOC(=O)C1=C(C)NC(=S)NC1c1ccc(-c2cccc(Cl)c2C)o1 (stereo not drawn)	79.4µM*	1.4%	-4.1	0.2%	-7.9%	?
O=C(CSc1cccc[n+]1[O-])c1cc(Cl)ccc1Cl	-12.8%	24.9%	-6.8	3.0%	-1.7%	-7.2%
CO[C@H]1C([C@@]2(C)O[C@@H]2CC=C(C)C)[C@]2(CC[C@H]1OC(=O)/C=C/C=C/C=C/C=C/C(=O)O)CO2 (stereo partly drawn)	35.5µM*	.	.	.	-5.7%	.
Cc1ccc(C(CC(=O)Nc2cc(C)cc(C)c2)N2Cc3ccccc3C2=O)cc1 (stereo not drawn)	-6.2%	.	.	.	-1.5%	.
Oc1ccc(N=Cc2ccc(O)c(O)c2)cc1	?	-4.4%	-79.4*	-8.1%	-10.7%	21.2µM*
